# HP1b chromo inh = blocks HP1-beta chromodomain binding to methylated histone tails; P83916; AlphaScreen HP1-beta / biotin-H3K9me3 peptide binding; Potency, µM (highest dose often 114 µM), for inactives: at the highest dose activity change, negative = inhibition, usual class: inhibitors; 0.56% of 390,000 active; AID 540317; further: potency means the concentration at half of the fitted maximal effect; nearly all actives have a fitted effect of over 70% in size
#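 AlphaScreen: HP1-beta (50 nM) preformed 30 min with biotin-H3(1-18)K9me3 peptide (50 nM) in PBS pH 7.4, 0.01% Tween-20. Compound added for 30 min at RT, then streptavidin donor/nickel chelate acceptor beads (10 ug/mL) for 30 min.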
# Six1-Eya2 blk = blocks human Six1 binding to Eya2 | 0.56% of 360,000 active | activity change, % (no concentration beside the values) | AlphaScreen GST-Six1/His-Eya2 binding, biochemical; hits give low values; in the data active means activity change below about -65%; inconclusive means mostly about -30% to -63%; further: on the % scale 0 is the no-effect control and ±100 the full control effect
#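 AlphaScreen luminescence read after one hour at 37 °C in darkness. Pin-transferred compounds met GST-Six1 and His-Eya2 protein (5X stock 250 nM/500 nM) plus glutathione donor and Ni-chelate acceptor beads (5X, 50 ug/mL).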
# CtBP-E1A blk = blocks the CtBP interaction with E1A; 0.49% of 340,000 active; AlphaScreen GST-E1A/His-CtBP binding, 1536-well; hits give low values; AID 651724; activity change, % (test concentration not listed); in the data active means activity change below about -65%; inconclusive means mostly about -30% to -63%; further: on the % scale 0 is the no-effect control and ±100 the full control effect
#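 Steps: dispense buffer (Tris pH 8.0, NaCl 300 mM, TCEP 1 mM, BSA, Tween 20); add 5X protein mix (GST-E1A, His-CtBP, 125 nM each); pin 23 nL compound; 2 h at 37 °C, dark; add 5X beads (50 ug/mL); 1 h; read.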
# G9a inh = G9a (human) methyltransferase inhibition | Q96KQ7 | G9a H3K9 monomethylation, AlphaScreen, 2 h | Potency, µM (doses to about 102 µM), inactives show at the top dose activity, negative = inhibition, usual class: inhibitors | 8.8% of 350,000 active; further: potency means the concentration at half of the fitted maximal effect; on the % scale 0 is the no-effect control and ±100 the full control effect; nearly all actives have a fitted effect of over 75% in size
#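 Chemiluminescent proximity detection of H3K9 monomethylation, read after 10 min bead incubation in the dark. Reaction: 20 nM G9a, 500 nM biotin-H3K9 peptide, 20 uM SAM cofactor, 2 h, room temperature, following 15 min enzyme-compound preincubation.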
# JMJD2A Tudor = JMJD2A Tudor domain (human) inhibition; O75164; AlphaScreen JMJD2A-Tudor / H3K4me3 peptide binding; Potency, µM (series often up to 114 µM), inactives show at the top dose activity change, negative = inhibition, actives largely listed as inhibitors; 4.4% of 390,000 active; further: potency means the concentration at half of the fitted maximal effect; on the % scale 0 is the no-effect control and ±100 the full control effect; nearly all actives have a fitted effect of over 50% in size
# BAZ2B block = inhibitors of human BAZ2B bromodomain. AlphaScreen BAZ2B-H3K14Ac peptide displacement. Potency, µM (titrated, usually from 114 µM), without a hit: top-dose activity change, negative = inhibition, usual class: inhibitors. 4.4% of 360,000 active; further: potency means the concentration at half of the fitted maximal effect; on the % scale 0 is the no-effect control and ±100 the full control effect; nearly all actives have a fitted effect of over 60% in size
#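 In this displacement format the biotinylated H3(5-23) peptide acetylated at Lys14 serves as ligand at 50 nM, with BAZ2B at 50 nM in PBS pH 7.4 containing 0.01% Tween-20. Donor and acceptor beads are 10 ug/mL final.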
# * hit, by the source's call; ? = inconclusive; nt = no result shown; [ ] = another dose, or the depositor's remark. A selection: hits, their analogues and other compounds. The true share with any hit is near 10%. Unless noted, the call rests on the fitted dose curve; in most records, active means well fitted inhibition curve with a large enough effect; inconclusive means small, poorly fitted or top-dose-only effect; inactive means no such curve, though single readings can be large or run the other way.
SMILES,HP1b chromo inh,Six1-Eya2 blk,CtBP-E1A blk,G9a inh,JMJD2A Tudor,BAZ2B block
COc1cc(C2C=C(C(=O)O)Nc3ncnn32)ccc1O (centres undefined),27.1%,nt,nt,12.6µM*,79.4µM*,-31.8%
O=c1/c(=C\c2cccnc2)sc2nc3ccccc3n12,25.5%,-3.1,-8.9,-2.7%[12.7 µM],-4.2%,3.1%
CCN(C(=O)CCS(=O)(=O)c1cccc2nonc12)c1ccc(C)c(C)c1,8.8%,5.8,-2.6,15.8µM*,-14.8%,-17.3%
O=C(Nc1ccc(Br)c2ccccc12)c1ccc2ccccc2c1O,?,-20.0,nt,28.2µM*,?,28.2µM*
CC(C)c1ccc(C2C(C#N)=C(N)N3C(=C2C#N)Sc2ccccc23)cc1 (centres undefined),nt,nt,nt,35.5µM*,nt,-10.4%[57.1 µM]
Cc1cc(N2CCN(C)CC2)nc2ccc(NC(=S)NCCCN3CCc4ccccc4C3)cc12,-7.5%,-7.4,-11.5,39.8µM*,-26.4%,?
O=C(O)COc1ccc(C=C2SC(=S)N(c3ccccc3)C2=O)cc1,1.2%[57 µM],-14.7,-92.5*,nt,-35.2%,nt
CC1(C(=O)CSc2nc3ccccc3[nH]2)CCC(=O)O1 (centres undefined),8.6%,4.7,-3.7,?,-13.5%,-5.0%
N#Cc1cc(C(=O)c2cc(Br)ccc2O)cn(C2CCCCC2)c1=O,24.9%,-6.8,2.4,nt,-7.0%,?
Cc1cc(C)cc(Oc2coc3c(CN4CCN(C)CC4)c(O)ccc3c2=O)c1,30.5%,nt,nt,-4.8%[59 µM],-28.8%,1.7%
CC1CCC2C(=O)N(c3ccc(C(=O)Oc4cccc5cccnc45)cc3)C(=O)C2C1 (centres undefined),4.6%,?,-28.9,?,56.2µM*,50.1µM*
CCc1ccc(-c2nc(CS(=O)CC(=O)NCCc3ccc(Cl)cc3)c(C)o2)cc1 (centres undefined),18.0%,nt,nt,-41.2%[59 µM],-11.9%,3.2%
COc1ccc(C(=O)CSc2nnc(-c3cccnc3)n2Cc2ccco2)cc1,47.9%,-3.5,0.9,50.1µM*,-7.1%,-4.8%
CC(=O)Nc1ccc(NC(=O)c2cc3c(=O)n(Cc4cccnc4)ccc3nc2C)cc1,-5.9%,nt,nt,-0.8%[59 µM],-16.7%,-14.5%
COc1ccccc1NS(=O)(=O)c1cc(NC(=O)c2cccnc2)ccc1N1CCCCC1,-5.8%[57 µM],-5.7,-6.9,nt,?,nt
CCCCCCNC(=O)c1cc(-c2ccco2)nc2ccccc12,22.4µM*,-26.1,6.7,8.91µM*,20µM*,35.5µM*
CONC(=O)C[C@@H](C#N)NC(=O)[C@@H]1CCCN1C(=O)[C@@H](NC(=O)c1ccc(N)c(Cl)c1)C(C)(C)C,nt,nt,nt,nt,-25.9%,nt
O=S(=O)(c1ccc(N2CCOCC2)cc1)N1CCOCC1,21.7%,2.1,3.1,11.3%[59 µM],-14.2%,5.9%
CCc1ccc(C2=CC(c3cccc(C)c3)n3c(nc4ccccc43)N2)cc1 (centres undefined),89.6%,nt,nt,-9.3%[59 µM],12.2%,-1.4%
O=C(CSCCc1ccccn1)Nc1ccccn1,51.0%,-0.8,12.0,56.2µM*,-7.6%,-2.3%
CC1CN(C(=O)c2ccc(-c3cccc(C(F)(F)F)c3)o2)CC(C)O1 (centres undefined),8.3%,2.8,-24.2,?,-4.8%,-4.7%
CC1CCN(S(=O)(=O)N2CCCC(C(=O)NCc3ccc(F)cc3)C2)CC1 (centres undefined),-19.7%[57 µM],-14.7,-7.6,12.6%,11.2µM*,-12.4%
O=C(NC1CCSc2ccccc21)c1ccc([N+](=O)[O-])cc1 (centres undefined),31.1%,-3.6,-5.2,-10.7%,-15.2%,-26.4%
COCCn1c(N)c(N(Cc2ccccc2)C(=O)CSCC(=O)Nc2ccc(C)cc2)c(=O)[nH]c1=O,34.5%,0.0,4.9,31.6µM*,-6.9%,-3.6%
COc1ccc(CC(=O)N2CCOCC2)cc1,61.2%,11.5,-0.4,?,-16.2%,8.7%
SMILES,HP1b chromo inh,Six1-Eya2 blk,CtBP-E1A blk,G9a inh,JMJD2A Tudor,BAZ2B block
O=C(C[n+]1cc(Br)cc(Br)c1)c1cccc([N+](=O)[O-])c1,20.3%,-5.5,-4.9,-111.2%[59 µM],-26.9%,50.1µM*
CC(=O)Nc1ccc(NC(=O)CSc2ncnc3sc(C)c(C)c23)cc1,2.3%,-7.1,0.0,10.4%,-6.0%,-11.2%
Cc1ccc(C2C3=C(CC(C)(C)CC3=O)Nc3onc(C)c32)cc1 (centres undefined),48.4%,6.0,-7.7,-15.9%[59 µM],3.4%,?
CCOc1cc(N2CCOCC2)c(OCC)cc1NC(=O)c1ccc(=O)n(Cc2ccccc2)n1,nt,nt,nt,21.9%,nt,-2.4%
CC(C)CN(CC(C)C)S(=O)(=O)c1ccc(C(=O)Nc2sc3c(c2C(N)=O)CCN(C(C)C)C3)cc1,40.3%,nt,nt,0.6%[59 µM],-19.0%,1.0%
COC(=O)c1c(NC(=O)COC(=O)c2ccc(NC(=O)CC#N)cc2)sc2c1CCCCC2,-16.5%,-24.5,-5.0,-2.0%[59 µM],44.7µM*,44.7µM*
COc1cc2[nH]c3c(Cl)ncnc3c2cc1OC,20.1%,?,-4.4,?,-12.1%,44.7µM*
COc1ccc2nc(NC(=O)CSc3nc4ccccc4o3)sc2c1,16.3%,-2.5,-9.2,23.5%[12.7 µM],-6.1%,28.8%
CC(C)N(C(=O)[C@H]1CC(CC(=O)NC(C)(C)C)C(=O)N2CCc3c([nH]c4ccccc34)[C@]12C)C(C)C (some centres undefined),6.3%,-0.9,-12.2,nt,-21.2%,nt
Oc1ccc(-c2nccs2)cc1,32.8%[57 µM],11.7,15.1,nt,-4.8%,nt
Cc1ccc(-c2nc(S(=O)(=O)c3ccc(F)cc3)c(N3CCN(c4ccccc4)CC3)o2)cc1,-0.9%,nt,nt,-16.9%[59 µM],-17.4%,?
CC(=O)Nc1ccc(S(=O)(=O)NC(C)C(=O)OCC(=O)Nc2ccc(F)cc2Cl)cc1 (centres undefined),nt,0.4,1.8,nt,nt,nt
CC12CCC(C(=O)N(CCCCN3CCN(Cc4ccccc4)CC3)C1=O)C2(C)C (centres undefined),-6.2%,35.4,0.0,56.2µM*,?,-15.6%
O=C(NC1CCCCC1)N(Cc1nc2ccccc2c(=O)[nH]1)C1CCCCC1,18.5%,23.9,4.1,28.2µM*,-4.7%,?
C/C(=C\c1ccccc1)CN1CCN(c2ccccc2F)CC1,?,19.8,22.2,?,5.01µM*,-37.8%
Oc1c(C(c2ccc(F)cc2)N2CCc3ccccc3C2)sc2ncnn12 (centres undefined),22.4%,0.3,-0.6,7.94µM*,?,9.7%
c1ccc(COc2cccc(CN3CCc4ccccc4C3)c2)cc1,21.1%,4.0,11.2,nt,56.2µM*,7.2%
C=CCN(c1ccccc1OC)S(=O)(=O)c1cccc(C(=O)OCC(=O)N2CC(C)OC(C)C2)c1 (centres undefined),24.2%,3.4,-19.9,nt,-12.8%,nt
N#Cc1c(/N=C/c2ccco2)sc2c1CCCCC2,?,?,?,?,-19.4%,35.5µM*
COc1ccc(O)c(-c2cc(-c3ccc(F)cc3)n[nH]2)c1,10.8%,-9.8,-7.5,?,?,?

# High-throughput results as filed in PubChem BioAssay.
